Experimental data reported in ChEMBL document CHEMBL3988442, “University of Dundee, Small-Polar-MMV Screening Library” (2021).
The whole screen tested about 69,000 compounds, of which about 1,000 (1.4%) showed an effect of 50% or more. What follows is part of a selection rich in strong results, with near analogues and random picks from the rest.

System: Leishmania donovani
Assay: Leishmania intramacrophage assay
Type: functional, organism-based
Design: scale not given: in the data most compounds retested in dose-response had high values

## CCCS(=O)(=O)NC(=O)c1sc(C2CCCC2)nc1C
30.3 µM, […]
  Percent Effect: 11.93%

## COCCNC(=O)C[C@@H]1COC[C@H]2CN(C(=O)c3cnccn3)C[C@@H]12
30 µM, 30.03 µM
  Percent Effect: 9.909%

## COCCNC(=O)C[C@@H]1COC[C@H]2CN(C(=O)C3CCOCC3)C[C@@H]12
30.3 µM, […]
  Percent Effect: 11.97%

## COCCNC(=O)C[C@@H]1COC[C@H]2CN(C(=O)COC)C[C@@H]12
30.3 µM, […]
  Percent Effect: 51.2%

## COC(=O)C(c1ccccc1)N(C)C(=O)c1ccnc(C)n1 (stereo unspecified)
30 µM
  Percent Effect: 22.67%

## Cc1ccccc1-n1ccc2nc(N3CCCC3)ncc2c1=O
30.3 µM, […]
  Percent Effect: 13.99%

## CS(=O)(=O)CC(=O)N(CCN1CCOCC1)Cc1ccco1
30.3 µM, […]
  Percent Effect: -78.1%

## COCCN1CCC2(CC1)CC(NC(=O)CN(C)C)c1ccccc1O2.O=C(O)C(F)(F)F.O=C(O)C(F)(F)F (stereo unspecified)
30.3 µM, […]
  Percent Effect: 52.21%

## Cc1ccc2c(c1)C(N1CCOCC1)CC21CCNCC1 (stereo unspecified)
30.3 µM, […]
  Percent Effect: 55.92%

## Cc1ccc2c(c1)C1(CCNCC1)CC2N1CCOCC1 (stereo unspecified)
30.3 µM, […]
  Percent Effect: 11.46%

## COCCN1CCC2(CC1)CC(NC(=O)CC1CC1)c1ccccc1O2.O=C(O)C(F)(F)F (stereo unspecified)
30.3 µM, […]
  Percent Effect: -12.69%

## COCCN1CCC2(CC1)CC(NC(=O)COC)c1ccccc1O2.O=C(O)C(F)(F)F (stereo unspecified)
30.3 µM, […]
  Percent Effect: 15.07%

## Cn1cncc1CNC1CC2(CCN(CC3CC3)CC2)c2ccccc21.O=C(O)C(F)(F)F.O=C(O)C(F)(F)F (stereo unspecified)
30.3 µM, […]
  Percent Effect: 22.11%

## COCCN1CCC2(CC1)CC(NCc1ccc(C)s1)c1ccccc12.O=C(O)C(F)(F)F.O=C(O)C(F)(F)F (stereo unspecified)
30.3 µM, […]
  Percent Effect: 59.95%

## Cc1ccc(CNC2CC3(CCN(CCO)CC3)c3ccccc32)s1.O=C(O)C(F)(F)F.O=C(O)C(F)(F)F (stereo unspecified)
30.3 µM, […]
  Percent Effect: 81.48%

## Cc1cccc(CNC2CC3(CCN(CCO)CC3)c3ccccc32)n1.O=C(O)C(F)(F)F.O=C(O)C(F)(F)F (stereo unspecified)
30.3 µM, […]
  Percent Effect: 9.361%

## COCCN1CCC2(CC1)CC(NCc1cncn1C)c1ccccc12.O=C(O)C(F)(F)F.O=C(O)C(F)(F)F (stereo unspecified)
30.3 µM, […]
  Percent Effect: 17.77%

## CCC(=O)N1CCC2(CC1)CC(N1CCOCC1)c1cc(C)ccc12.O=C(O)C(F)(F)F (stereo unspecified)
30.3 µM, […]
  Percent Effect: 12%

## COCC(=O)NC1CC2(CCN(CCO)CC2)c2ccccc21.O=C(O)C(F)(F)F (stereo unspecified)
30.3 µM, […]
  Percent Effect: 8.463%

## CCn1nccc1CNC(=O)C1CCCO1 (stereo unspecified)
30.3 µM, […]
  Percent Effect: 2.08%

## CNc1oc(-c2ccc(OC)c(S(=O)(=O)N3CCCC3)c2)nc1C#N
30.3 µM, […]
  Percent Effect: 16.63%

## CC(=O)N1CCC2(CC1)CC(NS(C)(=O)=O)c1ccccc1O2 (stereo unspecified)
30.3 µM, […]
  Percent Effect: 6.966%

## O=C(NCc1cccs1)c1nc2c(o1)CN(c1ncccn1)C2
30.3 µM, […]
  Percent Effect: 27.75%

## CCn1c(CC2CCN(C(=O)c3ccnn3C)CC2)n[nH]c1=O
30.3 µM, […]
  Percent Effect: 15.21%

## Cc1csc(CNC(=O)NCC(O)c2cccc(Cl)c2)n1 (stereo unspecified)
30 µM, 30.03 µM
  Percent Effect: 17.1%

## CCCN(C(=O)c1csnn1)C1CCCN(Cc2ccccc2)C1 (stereo unspecified)
30.3 µM, […]
  Percent Effect: 11.65%

## COCCN1CCC2(CC1)CC(N1CCOCC1)c1ccc(C)cc12.O=C(O)C(F)(F)F.O=C(O)C(F)(F)F (stereo unspecified)
30.3 µM, […]
  Percent Effect: 56.38%

## CC(=O)N1CCC2(CC1)CC(N1CCOCC1)c1ccc(C)cc12.O=C(O)C(F)(F)F (stereo unspecified)
30.3 µM, […]
  Percent Effect: 29.16%

## COCCN1CCC2(CC1)CC(N1CCOCC1)c1cc(C)ccc12.O=C(O)C(F)(F)F.O=C(O)C(F)(F)F (stereo unspecified)
30.3 µM, […]
  Percent Effect: 13.44%

## COc1ccc(C(=O)Nc2c(C(=O)N(C)C)nn(C)c2C)cc1
30.3 µM, […]
  Percent Effect: 25.81%

## O=C1CC(c2ccsc2)c2snc(C(=O)O)c2N1 (stereo unspecified)
30.3 µM, […]
  Percent Effect: 9.625%

## Cc1ccc(-c2nnc(SCC(=O)O)n2-c2ccc(C)cc2)cc1
30 µM, 30.03 µM
  Percent Effect: 5.804%

## Cc1ccc(NC2CCCN(C3Cc4ccccc4C3)C2)nn1 (stereo unspecified)
30.3 µM, […]
  Percent Effect: 23.72%

## CNc1nc(C)cc(NC2CCCN(C3Cc4ccccc4C3)C2)n1 (stereo unspecified)
30.3 µM, […]
  Percent Effect: 58.16%

## CNc1cc(C)nc(NC2CCCN(C3Cc4ccccc4C3)C2)n1 (stereo unspecified)
30.3 µM, […]
  Percent Effect: 32.54%

## CN1CCN(C2CCN(Cc3nnc(C(C)(C)C)o3)CC2)C1=O
30 µM
  Percent Effect: 6.935%

## COc1cc(CNCCc2nc(C)cs2)cc2c1OCCO2.Cl
30 µM, 30.03 µM
  Percent Effect: 9.472%

## COc1cccc(CN(C)C(C)c2ccco2)c1OCCn1ccnc1 (stereo unspecified)
30.3 µM, […]
  Percent Effect: 23.12%

## CCCN(CC(=O)N(C)C)C(=O)c1ccc(-c2nc(C)cs2)cc1
30.3 µM, […]
  Percent Effect: 65.78%

## CCCN(CC(=O)NC)C(=O)c1ccc(-c2nc(C)cs2)cc1
30.3 µM, […]
  Percent Effect: 37%

## CCN(CC(=O)N(C)C)C(=O)c1ccc(-c2nc(C)cs2)cc1
30.3 µM, […]
  Percent Effect: -16.68%

## Cc1cc(C2CCCN2Cc2cc(=O)n(C)c(=O)n2C)on1 (stereo unspecified)
30 µM, 30.03 µM
  Percent Effect: -11.72%

## COc1ccc(S(=O)(=O)NCCCc2nnc3nc(C)cc(C)n23)cc1
30.3 µM, […]
  Percent Effect: 5.677%

## CC(C)n1cnnc1SCCN(C)c1ccccc1
30.3 µM, […]
  Percent Effect: -1.184%

## COc1ccc(-c2cc3cccn(CC(=O)N4CCOCC4)c-3n2)cc1
30.3 µM, […]
  Percent Effect: 23.65%

## O=C(Cn1cccc2cc(-c3ccc(F)cc3)nc1-2)N1CCC(O)CC1
30.3 µM, […]
  Percent Effect: 2.575%

## CN(C)CCN(C)C(=O)Cn1cccc2cc(-c3ccc(F)cc3)nc1-2
30.3 µM, […]
  Percent Effect: 78.9%

## CC(C)(C)c1ncc2c(n1)CN(c1cc(NCCO)nc(N)n1)C2
30.3 µM, […]
  Percent Effect: 34.79%

## O=C(C1CC(=O)N(c2n[nH]c3cc(Br)ccc23)C1)N1CCOCC1 (stereo unspecified)
30.3 µM, […]
  Percent Effect: -3.266%

## CC(C)CCNC(=O)c1ccc(Cl)c(NS(C)(=O)=O)c1
30.3 µM, […]
  Percent Effect: 6.444%

## O=C(Cc1ccsc1)N1C[C@@H]2CN(Cc3ccoc3)CCO[C@@H]2C1.O=C(O)C(F)(F)F
30 µM, 30.03 µM
  Percent Effect: 9.64%

## COCCN(C)C(=O)c1ccc(OC)cc1O
30 µM, 30.03 µM
  Percent Effect: -17.55%

## COCCCNC(=O)CN(C)C(=O)c1ccc(OC)cc1O
30 µM
  Percent Effect: 24.99%

## COc1ccc(OCCN(C)C(=O)c2ccc(OC)cc2O)cc1
30.3 µM, […]
  Percent Effect: 55.32%

## CCN(C)C(=O)CN1CCC(c2cc(N3CCOCC3)nc(C)n2)CC1
30.3 µM, […]
  Percent Effect: -1.668%

## NC(=O)NCCC(=O)N1CCC(c2cc(Cc3ccccc3)n[nH]2)CC1
30.3 µM, […]
  Percent Effect: -20.51%

## Nc1nc(O)cc(N2CCC(c3cc(Cc4ccccc4)n[nH]3)CC2)n1
30.3 µM, […]
  Percent Effect: 4.937%

## Cc1cc(CN2CCC(c3cc(Cc4ccccc4)n[nH]3)CC2)[nH]n1
30.3 µM, […]
  Percent Effect: 26.02%

## Nc1cc(N2CCC(c3cc(Cc4ccccc4)n[nH]3)CC2)ccn1
30.3 µM, […]
  Percent Effect: 96.12%

## Cc1ccc(N2CCC(c3cc(Cc4ccccc4)n[nH]3)CC2)nn1
30.3 µM, […]
  Percent Effect: 15.09%

## Nc1nccc(N2CCC(c3cc(Cc4ccccc4)n[nH]3)CC2)n1
30.3 µM, […]
  Percent Effect: 63.85%
